# Screening results deposited in PubChem by National Center for Advancing Translational Sciences (NCATS).
# In the library only some 7.4% were active in any assay of this set; here they are far more common.
# SMN2 splice enh – enhancers of SMN2 splice variant expression | HEK293 SMN2-luciferase splicing reporter, luminescence, 30-36 h | Potency, µM (top dose mostly 46.1 µM), for inactives: top-dose activity change, positive = activation, hits mostly activators | hit rate 2.8% among 210,000; note: % of control where 0% means no effect; nearly all actives have a fitted effect of over 55% in size
#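 qHTS luciferase splicing reporter: luminescence rises when SMN2 exon 7 is included in transfected HEK293 cells. Compound exposure lasted 30-36 h at 37C, with 4.5 mM final sodium butyrate as control, followed by a ONE-Glo read.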
# Rab9 prom act – activators of Rab9 promoter. Huh7 Rab9 promoter-luciferase reporter, luminescence, 24 h. Potency, µM (titrated, usually from 9.22 µM), without a hit: at the top dose activation, negative = inhibition, actives largely listed as activators. hit rate 2.8% among 320,000. AID 485297; note: % of control where 0% means no effect; nearly all actives have a fitted effect of over 60% in size
#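 Luciferase signal after 10 min detection reagent at ambient indicates Rab9 promoter upregulation; stably transfected Huh7 cells were treated 24 h with compound in DMSO at 37 °C, 5% CO2.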
# FLuc counter – counter-screen for miR-21 project: firefly luciferase inhibitors or activators; P08659; purified FLuc, Km substrates, luminescence inhibition; Potency, µM (doses to about 57.5 µM), for the others: at the highest dose activity change, negative = inhibition, usual class: inhibitors; hit rate 6.9% among 360,000;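 note: plate controls were vehicle for no effect and reference inhibitor for full effect; nearly all actives have a fitted effect of over 55% in size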
# Target sequence (P08659 whole entry, looked up): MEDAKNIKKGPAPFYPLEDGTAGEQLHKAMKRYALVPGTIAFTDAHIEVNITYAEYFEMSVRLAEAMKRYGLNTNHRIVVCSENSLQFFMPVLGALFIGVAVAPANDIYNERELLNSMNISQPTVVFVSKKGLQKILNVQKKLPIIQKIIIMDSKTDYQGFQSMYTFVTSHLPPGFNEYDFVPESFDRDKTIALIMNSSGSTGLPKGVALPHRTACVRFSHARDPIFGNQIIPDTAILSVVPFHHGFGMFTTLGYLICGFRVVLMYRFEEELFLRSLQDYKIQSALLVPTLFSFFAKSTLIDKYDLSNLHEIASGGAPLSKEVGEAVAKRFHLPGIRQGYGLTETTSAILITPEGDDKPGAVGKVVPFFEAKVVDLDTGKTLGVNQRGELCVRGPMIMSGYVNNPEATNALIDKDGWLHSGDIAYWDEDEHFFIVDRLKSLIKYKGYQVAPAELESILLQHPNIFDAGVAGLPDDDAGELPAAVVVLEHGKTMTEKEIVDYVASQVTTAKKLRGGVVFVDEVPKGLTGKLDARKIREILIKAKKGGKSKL
#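 Purified P. pyralis luciferase (10nM final) with 10uM D-luciferin and 10uM ATP (Km levels) in 50mM Tris acetate pH 7.5, 10mM Mg acetate, 0.01% Tween-20, 0.05% BSA; qHTS 6-point titration, ~60 µM downward; luminescence read.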
# p53 reactivation – restores transcriptional activity of mutant p53; H1299 p53-A138V BP100-luciferase reporter, luminescence, 24 h; AID 504706; Potency, µM (top dose mostly 92.2 µM), for inactives: at the highest dose activity change, positive = activation, hits mostly activators; hit rate 0.063% among 320,000; note: % of control where 0% means no effect; nearly all actives have a fitted effect of over 45% in size
#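 H1299 (p53-null), stable ts p53-A138V + BP100-Luc; 1000 cells/well, Opti-MEM/10% FBS; cpd 4 pt, 1:5; 24 h, 37 deg C, 5% CO2; detection reagent 10 min RT; luminescence.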
# NPC1 promoter act – activators of NPC1 promoter; hit rate 2.4% among 320,000; Huh7 NPC1 promoter luciferase reporter, 24 h; AID 485313; Potency, µM (top dose mostly 9.22 µM), without a hit: at the highest dose activation, most hits filed as activators; note: % of control where 0% means no effect; nearly all actives have a fitted effect of over 60% in size
#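 Huh7 reporter cells (NPC1 promoter driving luciferase) are dosed with compound for 24 h at 37 °C, 5% CO2; luciferase detection reagent is then added and luminescence measured after 10 min at ambient temperature.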
# ELG1 genotoxic – inducers of genotoxicity in HEK293T ELG1-luciferase cells | HEK293T ELG1-luciferase reporter, luminescence, 16 h | hit rate 1.3% among 330,000 | Potency, µM (series often up to 46 µM), for inactives: top-dose activity change, positive = activation, hits mostly activators; note: % of control where 0% means no effect; nearly all actives have a fitted effect of over 60% in size
#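 Genotoxic stress is detected as increased luminescence from luciferase-tagged ELG1 in HEK293T cells, measured with ONE-Glo after a 16 hr treatment at 37 °C.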
# * marks the source's active call; other numbers are inactive results; ? = inconclusive; . = not tested or not shown; [ ] = dose if it differs, or a comment. Calls come from the whole dose curve; as a rule, active = well fitted curve in the direction sought with a large enough effect; inconclusive = small, poorly fitted or top-dose-only effect, or another doubt; inactive = no such curve, though single readings can be large; an effect the other way counts as inactive or inconclusive. Potency is the fitted concentration of half-maximal effect.
SMILES,SMN2 splice enh,Rab9 prom act,FLuc counter,p53 reactivation,NPC1 promoter act,ELG1 genotoxic
O=C(N/N=C/c1ccc2c(c1)OCO2)C(=O)Nc1ccccc1Cl,.,-0.3%,-1.3%,1.0%,5.4%,?
CC(=O)c1cc(C(=O)N2CCc3c([nH]c4ccccc34)C2CC(C)C)[nH]n1 (centres undefined),.,-2.8%,-1.3%,-2.1%,2.4%,-0.1%
COc1ccccc1NC(=O)Nc1ccc2c(c1)CCC2,.,2.51µM*,3.01µM*,?,2.51µM*,13µM*
C/C(=N\NC(=O)c1ccccc1O)c1c(O)cc(C)oc1=O,?,?,15.1µM*,11.7%,29.1%,19.4%
CCCCCN(C(=O)CCC(=O)OCC(=O)c1c(C)cc(C)cc1C)c1c(N)n(CCCC)c(=O)[nH]c1=O,.,-0.2%,0.8%,-1.1%,-0.1%,-8.3%
COc1cccc(NC(=O)CSc2nnc3ccc(-c4ccncc4)nn23)c1,.,6.9%,-7.9%,-2.5%,6.8%,-13.9%
COC(=O)c1c(-c2ccc(Cl)cc2)noc1N1CCN(c2cc(C)ccc2C)CC1,.,.,-5.3%,.,.,.
CC1=C(C(=O)Nc2ccc(CC(=O)NCc3ccc(OC(C)C)cc3)cc2)SCCO1,.,11.5%,2.69µM*,?,?,9.2µM*
O=C(N/N=C/c1ccccn1)c1ccccc1,11.2µM*,3.55µM*,10.7µM*,?,?,?
CC(=O)c1c(C)nc(-c2ccc(Cl)cc2)nc1N=CN(C)C,11.2µM*,2.82µM*,?,?,3.98µM*,9.2µM*
Cc1ccc(-n2nc(C)c(NC(=O)CCl)c2C)cc1,-35.3%,-33.5%,-1.6%,-48.0%,-10.6%,-6.7%
Cc1ccc2nc(-c3ccc(NC(=O)COC(=O)c4ccc(Br)o4)cc3)sc2c1,0.501µM*,0.398µM*,3.38µM*,.,0.794µM*,1.16µM*
CC1CCCC(=C\c2ccccc2)/C1=N/O (centres undefined),-4.9%,-2.2%,-8.0%,2.8%,-0.4%,3.0%
O=C(CCN1C(=O)/C(=C\c2ccco2)SC1=S)Nc1ccc(C(=O)O)c(O)c1,.,-0.8%,10.7µM*,20.0%,-0.5%,0.2%[9.26 µM]
CC(C)CC(=O)N=Nc1c(O)[nH]c2ccccc12,-3.7%,?,-7.5%,18.4%,27.3%,?
O=C(CSc1nc(-c2cccs2)nc2cc(=O)[nH]n12)Nc1ccc(F)cc1,.,.,-0.5%,.,.,.
O=c1c2c3c(sc2nc2n1N=C(c1cccs1)CS2)CCCC3,-22.8%,0.631µM*,0.19µM*,?,0.631µM*,?
CC(=O)c1ccc(NC(=O)c2nc3ccccc3nc2N2CCCCC2)cc1,.,.,-9.0%,.,.,.
COc1ccc(-c2[nH]n(-c3ccc([N+](=O)[O-])cc3)c(=O)c2C=NCCN2CCNCC2)cc1,.,0.447µM*,0.953µM*,-7.1%,0.708µM*,?
O=S(=O)(Nc1cccc(-c2ccc(N3CCCC3)nn2)c1)c1cc(F)ccc1F,.,.,6.01µM*,.,.,.
COc1ccc(NC(=O)c2sc3nc4c(cc3c2N)CN(Cc2ccccc2)CC4)c(OC)c1,-13.5%,.,4.3%,.,.,.
COc1ccc(Cl)c2sc(NC(=O)C3=COCCO3)nc12,.,-5.0%,?,4.7%,21.7%,?
Cc1cc(C)cc(CC2CC(=O)N(c3nc(C)cc(C)n3)C2=O)c1 (centres undefined),-1.4%,?,21.3µM*,?,29.4%,14.8%
O=C(N/C(=C/c1ccccc1)C(=O)N1CCCCC1)c1ccccc1,.,2.82µM*,7.57µM*,27.4%,3.55µM*,18.3µM*
Cn1c(/C(C#N)=C/c2cccc(O)c2)nc2ccccc21,?,?,13.5µM*,?,27.6%,?
SMILES,SMN2 splice enh,Rab9 prom act,FLuc counter,p53 reactivation,NPC1 promoter act,ELG1 genotoxic
COCc1nc2cccnc2n1C1CCN(S(=O)(=O)N(C)C)CC1,.,.,1.4%,.,.,.
Cc1cccc(/C(N)=N/OC(=O)c2ccco2)c1,15.8µM*,?,1.9µM*,?,?,2.31µM*
Cc1ccc(Cl)c2sc(NC(=O)C3=COCCO3)nc12,.,4.9%,19µM*,9.3%,-4.8%,?
CCCCOc1ccc(S(=O)(=O)Nc2ccc(-c3ccc(N4CCCCCC4)nn3)cc2)cc1,.,.,-3.5%,.,.,.
COC(=O)c1ccccc1NC(=O)Nc1cc(C)ccn1,-9.3%,-2.1%,2.5%,-0.7%,0.9%,1.7%
CC1=NOC(=O)/C1=C/c1ccc(N(C)C)cc1,.,0.6%,7.57µM*,27.5%,-1.0%,5.6%
